Assay outcomes from PubChem.
BAZ2B block = qHTS Assay for Inhibitors of BAZ2B | Bromodomain adjacent to zinc finger domain protein 2B (Homo sapiens), Q9UIF8 | hit rate 4.4% among 360,000 | Potency, µM (highest dose often 114 µM), for the others: at the highest dose activity change, negative = inhibition, actives largely listed as inhibitors | AlphaScreen BAZ2B-H3K14Ac peptide displacement; further: on the % scale 0 is the no-effect control and ±100 the full control effect; nearly all actives have a fitted effect of over 60% in size
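AlphaScreen displacement: compounds (up to 110uM) incubated 30 min at room temperature with a preformed 50 nM BAZ2B/50 nM biotinylated H3K14Ac peptide complex in PBS pH 7.4 with Tween-20. Donor and acceptor beads at 10 ug/mL final added, 20 min light-protected before reading.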
Sfp inh = qHTS Assay for Inhibitors of Bacillus subtilis Sfp phosphopantetheinyl transferase (PPTase); hit rate 3.5% among 310,000; 4'-phosphopantetheinyl transferase ffp (Bacillus subtilis), Q9F4F7; Biochemical Sfp PPTase activity, qHTS; Potency, µM, for inactives: largest response in the series, negative = inhibition, usual class: inhibitors;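 further: the enzyme is Sfp with the accession as filed and its product quenches rhodamine fluorescence; 0% = enzyme reaction without inhibitor and -100% = no enzyme wells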
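Compounds were incubated with enzyme (final 15 nM) for 15 min at room temperature before substrate addition started the reaction. Fluorescence at 525 nm excitation, 598 nm emission was recorded immediately and after 30 minutes.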
ALOX12 inh = Primary qHTS assay for inhibitors of human arachidonate 12S-lipoxygenase (ALOX12): Round 2 | purified 12hLO, xylenol orange hydroperoxide absorbance | Polyunsaturated fatty acid lipoxygenase ALOX12 (Homo sapiens), P18054 | hit rate 1.1% among 580,000 | Potency, µM (doses to about 108 µM), inactives show at the top dose activity change, negative = inhibition, most hits filed as inhibitors; further: on the % scale 0 is the no-effect control and ±100 the full control effect
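Purified human 12hLO at 150 nM in 25 mM Hepes, 0.01% Triton X-100, pH 7.0, preincubated 15 min at room temperature with compound. Reaction started with 40 uM arachidonic acid, 30 min at room temperature. Hydroperoxide measured by Fe-xylenol orange, 573/405 nm absorbance ratio.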
HP1b chromo inh = HTS for Inhibitors of HP1-beta Chromodomain Interactions with Methylated Histone Tails; Chromobox protein homolog 1 (Homo sapiens), P83916; AlphaScreen HP1-beta / biotin-H3K9me3 peptide binding; Potency, µM (highest dose often 114 µM), without a hit: at the top dose activity change, negative = inhibition, most hits filed as inhibitors; hit rate 0.56% among 390,000; AID 540317, 2011; further: nearly all actives have a fitted effect of over 70% in size
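AlphaScreen: HP1-beta (50 nM) preformed 30 min with biotin-H3(1-18)K9me3 peptide (50 nM) in PBS pH 7.4, 0.01% Tween-20. Compound added for 30 min at RT, then streptavidin donor/nickel chelate acceptor beads (10 ug/mL) for 30 min.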
G9a block = qHTS Assay for Inhibitors of Histone Lysine Methyltransferase G9a; Histone-lysine N-methyltransferase EHMT2 (Homo sapiens), Q96KQ7; G9a H3K9 monomethylation, AlphaScreen, 2 h; Potency, µM (series often up to 102 µM), for the others: top-dose activity, negative = inhibition, actives largely listed as inhibitors; hit rate 8.8% among 350,000; AID 504332, 2011; further: on the % scale 0 is the no-effect control and ±100 the full control effect; nearly all actives have a fitted effect of over 75% in size
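Chemiluminescent proximity detection of H3K9 monomethylation, read after 10 min bead incubation in the dark. Reaction: 20 nM G9a, 500 nM biotin-H3K9 peptide, 20 uM SAM cofactor, 2 h, room temperature, following 15 min enzyme-compound preincubation.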
JMJD2A Tudor inh = qHTS Assay for Inhibitors of JMJD2A-Tudor Domain; AlphaScreen JMJD2A-Tudor / H3K4me3 peptide binding; AID 504339, 2011; hit rate 4.4% among 390,000; Lysine-specific demethylase 4A (Homo sapiens), O75164; Potency, µM (titrated, usually from 114 µM), for inactives: at the top dose activity change, negative = inhibition, usual class: inhibitors; further: on the % scale 0 is the no-effect control and ±100 the full control effect; nearly all actives have a fitted effect of over 50% in size
Target sequence (O75164 whole entry, looked up, the tested form may be a part): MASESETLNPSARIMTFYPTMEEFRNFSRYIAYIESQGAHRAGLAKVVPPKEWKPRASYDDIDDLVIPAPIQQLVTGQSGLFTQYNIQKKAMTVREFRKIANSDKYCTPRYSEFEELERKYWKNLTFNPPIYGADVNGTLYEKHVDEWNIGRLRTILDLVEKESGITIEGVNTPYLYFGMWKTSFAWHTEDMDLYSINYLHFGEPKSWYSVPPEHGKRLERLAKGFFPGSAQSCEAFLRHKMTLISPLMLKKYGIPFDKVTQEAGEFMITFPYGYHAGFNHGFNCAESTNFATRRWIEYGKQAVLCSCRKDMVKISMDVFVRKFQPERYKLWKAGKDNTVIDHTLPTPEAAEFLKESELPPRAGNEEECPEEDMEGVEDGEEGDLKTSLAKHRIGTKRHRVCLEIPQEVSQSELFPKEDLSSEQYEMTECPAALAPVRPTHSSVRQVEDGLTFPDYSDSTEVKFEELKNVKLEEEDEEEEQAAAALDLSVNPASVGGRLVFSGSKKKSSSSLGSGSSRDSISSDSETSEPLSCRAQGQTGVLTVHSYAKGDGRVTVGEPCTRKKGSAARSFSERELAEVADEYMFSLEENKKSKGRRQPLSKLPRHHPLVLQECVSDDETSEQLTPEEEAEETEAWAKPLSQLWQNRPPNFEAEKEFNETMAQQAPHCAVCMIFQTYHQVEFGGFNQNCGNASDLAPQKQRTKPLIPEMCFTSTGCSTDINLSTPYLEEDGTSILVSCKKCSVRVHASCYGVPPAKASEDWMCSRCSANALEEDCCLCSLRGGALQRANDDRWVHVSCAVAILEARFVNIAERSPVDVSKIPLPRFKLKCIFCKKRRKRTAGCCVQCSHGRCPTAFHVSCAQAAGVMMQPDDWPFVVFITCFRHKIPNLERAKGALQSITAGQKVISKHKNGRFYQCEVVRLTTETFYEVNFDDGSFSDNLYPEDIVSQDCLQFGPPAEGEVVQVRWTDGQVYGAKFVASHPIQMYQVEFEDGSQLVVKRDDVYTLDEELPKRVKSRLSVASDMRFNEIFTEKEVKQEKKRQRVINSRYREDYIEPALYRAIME
Starred values were filed as active, the others as inactive; ? = inconclusive; / = not tested or not shown; [ ] = another dose, or the depositor's remark. A selection: hits, their analogues and other compounds. The true share with any hit is near 8.7%. The call rests on the fitted dose curve; in most records, active means well fitted curve in the direction sought with a large enough effect; inconclusive means small, poorly fitted or top-dose-only effect, or another doubt; inactive means no such curve, though single readings can be large; an effect the other way counts as inactive or inconclusive. Potency means the concentration at half of the fitted maximal effect.

SMILES	BAZ2B block	Sfp inh	ALOX12 inh	HP1b chromo inh	G9a block	JMJD2A Tudor inh
O=C(NCc1ccc(Cl)cc1Cl)C1CCCN(c2ncnc3nc[nH]c23)C1 (stereo unspecified)	/	/	-2%	/	/	/
CC(Oc1ccc(Cl)cc1Cl)C(=O)NC(=S)N1CCc2ccccc21 (stereo unspecified)	-22%	17%	-23%	17%	28µM*	-34%
COc1cc(/C=C2/C(=O)N(c3ccc(C)c(C)c3)N=C2C)cc([N+](=O)[O-])c1O	40µM*	-4%	?	?	2%[0.501 µM]	45µM*
O=C(/C=C/c1ccccc1)c1cc2cc(Br)ccc2oc1=O	/	/	-10%	/	/	/
CCS(=O)(=O)NCC1(COc2ccccc2)C[C@@H](O)[C@@H](O)C1 (stereo partly specified)	/	/	56µM*	/	/	/
CCn1c(C)c(C)c2cc(C(=O)NCCCN3CCCC3)ccc21	-18%[57.1 µM]	-4%	-16%	3%	56µM*	50µM*
Cc1cc(-c2nc(C)c(C(=O)NNS(=O)(=O)c3cccc(C(F)(F)F)c3)s2)no1	-9%	-3%	-73%	37%	/	-15%
Cn1nccc1NC(=O)c1nccnc1C(=O)O	?	-22%	0%	22%	40µM*	-3%
CCN1CCN(c2cc3c(nn2)Oc2ccccc2N3C)CC1	5%	12%	10%	15%	50µM*	12%
Cn1c(Cl)nc2c1c(=O)n(Cc1cccc(Cl)c1)c(=O)n2C	/	/	7%	/	/	/
CN(C)Cc1nnc(C2CC(NC(=O)c3cc(-c4ccsc4)n[nH]3)C2)n1C (stereo unspecified)	/	/	91%	/	/	/
Cc1ccc2c(c1)CCCN2C(=O)c1ccc(Br)o1	/	/	-27%	/	/	/
O=C(O)c1ccccc1C(=O)Nc1ccccc1NC(=O)c1ccccc1C(=O)O	/	/	?	42%	/	10%
O=C(Cc1cccs1)OCC(=O)c1ccco1	?	-19%	12%	?	50µM*	79µM*
COc1ccc(OC)c(C(=O)CC2(O)C(=O)N(C)c3ccc(Br)cc32)c1 (stereo unspecified)	/	/	-7%	/	/	/
CCN(CC)CCCN1C(=O)C(O)=C(C(=O)c2ccc(C)o2)C1c1cccs1 (stereo unspecified)	-1%	15%	/	/	-39%[12.7 µM]	/
COc1ccc(C(=O)N2CCN(c3nnc4c(Cl)cccn34)CC2)cc1	/	/	63%	/	/	/
S=c1[nH]nc(-c2ccccc2)n1/N=C/C=C/c1ccco1	?	50µM*	40µM*	-19%	1.3µM*	20µM*
O=C(CCc1ncc(-c2ccccc2F)o1)Nc1ccncc1	/	/	14%	/	/	/
CCOCCOC(=O)COc1ccc2c(=O)c(Oc3cc(C)ccc3C)coc2c1	/	/	28%	/	/	/
Cn1c(O)c(N=Nc2nc(-c3ccccc3)cs2)c2ccccc21	?	56µM*	-7%	-17%	?	?
COc1cccc(NS(=O)(=O)c2ccc3c(c2)C2C=CCC2C(c2ccc(C(=O)O)cc2)N3)c1 (stereo unspecified)	45µM*	32µM*	13µM*	?	7.9µM*	45µM*
Cc1ccc2nc(CSc3nc(C)ccc3C#N)[nH]c2c1	-1%	-15%	?	22%	2.8µM*	?
